From PubChem
Compounds with a hit are over-represented: about 2% of the library has one in this group of screens.
M4 ag = human M4 muscarinic receptor agonists, primary screen, CHO-K1 cells, Fluo-8 calcium fluorescence. Muscarinic acetylcholine receptor M4 (Homo sapiens), P08173. CHO-K1 hM4/Gqi5; vehicle 0%, full acetylcholine response 100%. activation, % at 3 µM. 360,000 compounds, 0.14% hits. AID 624127, 2012;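 active = activation above the run mean over all test wells plus 3 SD, cut at about 32% in these data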;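 also: peak over basal fluorescence ratio per well then scaled between controls; 0% = DMSO wells and 100% = acetylcholine at EC100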
Target sequence (P08173 whole entry, looked up): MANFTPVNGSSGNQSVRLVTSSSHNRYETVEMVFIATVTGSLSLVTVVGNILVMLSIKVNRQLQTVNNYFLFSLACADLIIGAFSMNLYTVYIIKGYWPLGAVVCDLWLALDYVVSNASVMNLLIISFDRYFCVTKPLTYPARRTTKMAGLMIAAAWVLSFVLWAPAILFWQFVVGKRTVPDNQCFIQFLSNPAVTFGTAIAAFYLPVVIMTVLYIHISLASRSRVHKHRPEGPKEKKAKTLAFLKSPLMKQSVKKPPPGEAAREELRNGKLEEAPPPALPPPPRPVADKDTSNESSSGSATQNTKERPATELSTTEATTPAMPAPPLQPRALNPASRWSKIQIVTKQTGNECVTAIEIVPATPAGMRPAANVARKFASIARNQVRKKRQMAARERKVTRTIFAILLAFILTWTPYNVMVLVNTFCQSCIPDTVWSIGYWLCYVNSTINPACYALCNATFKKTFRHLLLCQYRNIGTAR
CHO-K1 Ca antag = counter-screen for M1 antagonists: effect in parental CHO-K1 cells; ATP-induced calcium, Fluo-8 fluorescence; inhibition, % at 3 µM; 360,000 compounds, 0.6% hits; AID 602250;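 active = inhibition above a per-plate cutoff, the plate's mean sample inhibition plus 3 SD, cut at about 24% in these data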;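 also: 0% = DMSO plus EC80 ATP and 100% = DMSO alone without ATP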
CHRM4 PAM = human M4 muscarinic receptor positive allosteric modulators, primary screen, CHO-K1 cells, Fluo-8 calcium fluorescence | activation, % at 3 µM | AID 624126, 2012 | Muscarinic acetylcholine receptor M4 (Homo sapiens), P08173 | 360,000 compounds, 0.4% hits | CHO-K1 hM4/Gqi5, ACh EC20; 0% = ACh EC20, 100% = maximal ACh;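 active = activation above its plate's cutoff, the mean activation of sample wells plus 3 SD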
M1 ag parental = counter-screen for M1 agonists: effect in parental CHO-K1 cells; Fluo-8 calcium fluorescence; scaled to maximal ATP response, vehicle zero; 360,000 compounds, 0.48% hits; activation, % at 3 µM; in the data active = activation above about 15%;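 also: untransfected CHO-K1 host cells lacking M1 receptor as counterscreen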
M1 PAM parental = nonselective calcium activators in parental CHO-K1 cells, primary screen, counter-screen for M1 PAM project, cell-based, Fluo-8 calcium fluorescence, full deck, 1536-well. ATP EC20; 0% at ATP EC20, 100% at ATP max. activation, % at 3 µM. 360,000 compounds, 0.02% hits;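 active = activation above the run cutoff, the mean activation of all test compounds plus 3 SD, cut at about 40% in these data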;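 also: peak over basal fluorescence ratio in a 140 s read after ATP addition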
CHRM4 antagonist = human M4 muscarinic receptor antagonists, primary screen, CHO cells, Fluo-8 calcium fluorescence; CHO-hM4 cells, ACh EC80; inhibition, % at 3 µM; 360,000 compounds, 0.73% hits; AID 624125, 2012;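 active = inhibition above its plate's cutoff, the mean inhibition of sample wells plus 3 SD, cut at about 27% in these data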;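 also: 0% = acetylcholine EC80 with DMSO and 100% = DMSO without agonist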
Numbers without * were called inactive; . = no result shown; ! = not active in a repeat.

SMILES | M4 ag | CHO-K1 Ca antag | CHRM4 PAM | M1 ag parental | M1 PAM parental | CHRM4 antagonist
COc1ccc(C(=O)c2cnc[nH]2)cc1 | 0.1 | -9.3 | -0.5 | 0.3 | 12.9 | -1.0
c1ccc2c(CCNc3ncnc4nc[nH]c34)cccc2c1 | 28.8 | 23.6 | -28.2 | 10.6 | -2.4 | 28.8*
COc1ccc(C(CCNCc2ccc(N(C)C)cc2)c2ccccc2)cc1 (stereo not drawn) | 25.1 | 3.0 | -12.1 | 22.5* | -9.0 | 10.7
Cn1c(=O)c(-c2ccccc2)c(O)c2ccccc21 | 0.8 | 7.7 | -2.2 | -0.2 | -8.8 | -5.4
O=C(O)CSCC(=O)NCc1ccc(Cl)cc1 | 2.4 | 15.8 | 28.3* | -0.3 | 0.2 | -13.6
CN(C)c1cc[n+](CC(=O)Nc2ccc(Oc3ccccc3)cc2)cc1 | 1.4 | 3.7 | -22.2 | 0.0 | 3.6 | 42.9*
CCc1nnc(NC(=O)C2CC(=O)N(c3ccc(C)cc3)C2)s1 (stereo not drawn) | -0.7 | 24.2* | 9.4 | -0.5 | 3.0 | 2.8
Cc1cn(S(=O)(=O)c2ccc(Cl)cc2)c(C)n1 | 0.2 | -8.1 | -9.6 | -0.2 | 5.2 | 4.7
CN(C)CCC=C1c2ccccc2CCc2ccccc21 | 3.0 | . | -16.9 | . | . | 95.3*
Cc1nn(CC(=O)NC(=O)c2ccccc2)c(C)c1[N+](=O)[O-] | -0.1 | -18.0 | 22.8* | 0.0 | 21.3 | -8.7
CCc1ccc2c(c1)cc(CN(C(=S)Nc1ccccc1)C1CC1)c1nnnn12 | -0.2 | -15.1 | 32.4* | -0.2 | 24.4 | -14.7
O=C(Nc1ccc(F)cc1F)N1CCCN(c2ccc(C(F)(F)F)cn2)CC1 | 5.0 | -0.8 | 4.5 | 7.6 | -3.4 | -1.6
Cc1c(N=C/C=C/c2ccccc2)c(=O)n(-c2ccccc2)n1C | 0.3 | -25.6 | -17.4 | 0.7 | 17.9 | 53.5*
COc1ccc(NC2=CC(=O)CC(c3ccc(C)cc3)C2)c(OC)c1 (stereo not drawn) | 1.2 | 5.3 | 23.4* | 0.1 | -3.6 | -1.9
CC(NC(=O)Cn1c(=O)[nH]c2ccsc2c1=O)C12CC3CC(CC(C3)C1)C2 (stereo not drawn) | 0.9 | 9.8 | 19.2* | 0.5 | 5.5 | 0.2
Cc1c(C(=O)OC(C)C(=O)N(C)Cc2ccccc2)oc2ccccc12 (stereo not drawn) | 9.1 | -16.9 | 6.2 | 3.9 | 8.5 | -11.9
Cc1ccsc1/C=N/NC(=O)c1nnn(-c2nonc2N)c1C(C)C | 7.5 | -13.5 | 0.2 | 6.5 | 15.3 | -1.8
NC(=O)Cc1ccc(C(=O)c2ccccc2F)s1 | 1.2 | 25.3* | -2.5 | 0.1 | -9.2 | 5.2
Cn1c(-c2ccc3c(c2)OCO3)cnc1NCc1ccccc1 | 0.7 | -2.4 | -12.9 | 3.4 | -6.8 | 11.3
CCN(C(=O)CSc1nc2cc(C(=O)OC)ccc2c(=O)n1Cc1ccco1)c1cccc(C)c1 | 0.2 | 26.2* | 16.4 | -0.6 | -4.9 | 7.5
COC(=O)C1CCN(c2cc(Cl)nc(N)n2)CC1 | 0.2 | -9.0 | -0.6 | 1.0 | -0.7 | -9.8
O=C(Nc1ccnn1C1CCN(C(=O)c2cccc(C(F)(F)F)c2)CC1)C1CC1 | 2.3 | -21.6 | 21.3* | 1.4 | 15.9 | -7.8
Clc1ccc2nnc(Cl)n2n1 | 1.7 | -2.2 | 19.4* | 0.1 | 13.1 | -15.2
COc1ccccc1-c1sc2cc3c(cc2c1-c1ccc(OCCN2CCCCC2)cc1)OCO3 | 6.8 | -1.8 | 0.1 | 0.3 | 1.1 | 34.8*
Cc1cc(C(F)(F)F)nn1CC(=O)NCc1ccccc1 | 0.0 | -8.5 | -0.2 | 0.1 | 15.7 | 3.9
SMILES | M4 ag | CHO-K1 Ca antag | CHRM4 PAM | M1 ag parental | M1 PAM parental | CHRM4 antagonist
CC1=C(C(=O)N(C(C)C)C(C)C)CC(CC(=O)NCCN2CCOCC2)C(=O)N1CCCN1CCCC1=O (stereo not drawn) | -0.6 | 26.2* | 6.4 | 0.6 | 5.4 | -8.4
Cn1c(-c2ccc3c(c2)OCO3)cnc1NCc1cccc(Cl)c1 | 1.7 | 0.1 | -25.1 | 0.7 | 9.1 | 32.3*
COc1cc(S(=O)(=O)N2CCN(C)CC2)c(OC)cc1Cl | 1.0 | 23.9* | -1.2 | -0.2 | -7.1 | -4.1
CCC(=O)/C=C1/Sc2ccccc2N1CC | -0.4 | -0.2 | 0.9 | -0.5 | 15.9 | -0.3
CN(C)/C=N/C(=S)Nc1cc(Cl)cc(Cl)c1 | 13.2 | 9.8 | -10.8 | 18.4* | 4.1 | -0.9
COc1ccc(N2CCN(CC(=O)c3ccccc3)CC2)cc1 | 0.6 | 2.8 | 2.4 | 0.1 | 6.2 | 0.5
Cc1cc(Nc2ccccc2)nn1C(=O)c1ccc(Br)cc1 | -0.1 | 25.1* | -4.7 | -0.1 | -7.7 | 15.7
O=C(CCC(=O)N(CC(=O)NC1CCCC1)C1CCCC1)Nc1ccccn1 | 0.1 | -3.8 | 2.0 | 0.0 | 13.9 | 5.1
N#CN(CC(N)=O)c1nc(N2CCCCC2)nc(N2CCCCC2)n1 | -0.1 | 27.6* | 0.7 | 0.2 | -9.2 | 0.8
CC[C@]12c3[nH]c4ccccc4c3CCN1C(=O)C(CC(=O)NCc1ccco1)C[C@@H]2C(=O)N1CCN(C(=O)c2ccco2)CC1 (stereo partly drawn) | 1.2 | 0.8 | 3.8 | 0.5 | -7.9 | 1.1
C/C(=N\Nc1nnc(-c2ccccc2)c(-c2ccccc2)n1)c1cccc([N+](=O)[O-])c1 | -0.4 | -11.2 | -2.8 | 0.6 | 14.9 | -6.8
CCCCCC(=O)N1C[C@H](n2cc(COC(=O)c3ccccc3)nn2)[C@@H](O)C[C@@H]1c1ccc(C)cc1 | 2.3 | -2.4 | 1.8 | 0.5 | 10.0 | -8.3
COc1ccc(Oc2c(C)oc3c(CN(C)C)c(O)ccc3c2=O)cc1 | 0.6 | -14.6 | -17.3 | 0.4 | 10.5 | 44.5*
COc1ccc(C(=O)NC(=S)NNC(=O)c2ccccc2O)cc1 | 1.6 | -12.9 | 4.0 | 2.1 | 10.2 | -10.6
COc1ccc(C(=O)OCC(=O)NC23CC4CC(CC(C4)C2)C3)c(OC)c1OC | 8.9 | -21.9 | -1.4 | 3.6 | -4.4 | -9.0
CCn1c(C)cc(/C=C2\NC(=O)N(Cc3ccc(Cl)cc3)C2=O)c1C | 1.7 | -4.3 | 8.6 | 0.0 | -10.0 | 30.6*
O=C1Nc2ccccc2C(=O)C1(Cl)Cc1ccccc1 (stereo not drawn) | 1.3 | -10.4 | 12.8 | 0.9 | 16.9 | 9.1
COc1ccc(-n2c(CSc3nc(C)cc(C)n3)nnc2SCC(=O)Nc2nccs2)cc1 | 0.3 | 5.3 | 0.2 | 0.5 | 1.9 | -3.0
